# According to the supplement of paper PMC10670038:
# Where a name gives a salt, the structure may show the parent alone. ± gives the standard deviation of the averaged measurements. Whole data set: some 2,000 compounds, median “relative cell viability vs DMSO, compound + 0.2 uM CuET” near 1, cut for the lowest 2% near 0.25. The sample as a whole holds a higher share of the lowest values than the screen did.
# Test system: TE10
# Assay: relative cell viability vs DMSO, compound + 0.2 uM CuET (fraction); TE10 is an esophageal squamous carcinoma line; higher = less cytotoxic
# Settings: 2 µM; co-treatment: CuET (bis(diethyldithiocarbamate)copper) 0.2 uM; 48 h
# Method: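 TE10 ESCC cells (1,000/well, 384-well plates) were treated with Selleck bioactive library compounds at 2 uM combined with 0.2 uM CuET (copper diethyldithiocarbamate) for 48 h. Viability was read by CellTiter-Glo and expressed relative to DMSO wells. Two technical replicates (A, B).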
row,SMILES,relative cell viability
1,Cc1[nH]c2ccccc2c1CCNCc1ccc(/C=C/C(=O)NO)cc1 [Panobinostat (LBH589)],0.151 ± 0.0045
2,Cc1[nH]c2ccccc2c1C1=C(NCCc2ccc(F)cc2)C(=O)N(C)C1=O,1.17 ± 0.023
3,Cc1[nH]c2ccccc2c1CCNC(=O)c1cccs1,1.01 ± 0.15
4,COc1c(O)cc2c(c1O)[C@@H]1O[C@H](CO)[C@@H](O)[C@H](O)[C@H]1OC2=O [Bergenin],1.18 ± 0.021
5,CN1CCC(NC(=O)c2cc(-c3c(O)cc(O)cc3Oc3ccc([N+](=O)[O-])cc3)on2)CC1,0.6427 ± 0.0019
6,NC1CC1c1ccc(-c2cccc(O)c2)cc1 (configuration not stated),1.13 ± 0.036
7,O=C(C=Cc1ccccc1)NC(NC(=S)Nc1ccc(Cl)cc1)C(Cl)(Cl)Cl (configuration not stated),0.908 ± 0.014
8,O=C(/C=C/c1cccc(S(=O)(=O)Nc2ccccc2)c1)NO [Belinostat (PXD101)],0.195 ± 0.017
9,Cn1cc(/C=C/C(=O)c2cccc(F)c2)cc1/C=C/C(=O)NO,0.872 ± 0.12
10,COC1C(O)CC(=O)OC(C)CC=CC=CC(OC2CCC(N(C)C)C(C)O2)C(C)CC(CC=O)C1OC1OC(C)C(OC2CC(C)(O)C(O)C(C)O2)C(N(C)C)C1O (configuration not stated) [Spiramycin],1.11 ± 0.0071
11,COC(=O)CC(NC(=O)C(C)NC(=O)C(NC(=O)OCc1ccccc1)C(C)C)C(=O)CF (configuration not stated),1.3 ± 0.057
12,CN(C)Cc1ccc(S(=O)(=O)n2ccc(/C=C/C(=O)NO)c2)cc1 [Resminostat],0.848 ± 0.19
13,CCCCc1nc2cc(/C=C/C(=O)NO)ccc2n1CCN(CC)CC [Pracinostat (SB939)],0.2435 ± 0.00015
14,COc1cc2c(cc1NS(=O)(=O)c1ccc(Br)cc1C)n(C)c(=O)n2C,1.17 ± 0.15
15,CCCC(=O)Nc1cccc(NC(=O)c2ccccc2Br)c1,1.01 ± 0.16
16,O=C(O)CCNc1cc(N2CCc3ccccc3CC2)nc(-c2ccccn2)n1,0.765 ± 0.0059
17,CNc1nc(Nc2cnn(C3CCN(C4COC4)CC3F)c2Cl)ncc1C(F)(F)F (configuration not stated),1.195 ± 0.0015
18,Nc1cccc(-c2cc3c(Oc4cccc(O)c4)ncnc3[nH]2)c1,0.976 ± 0.062
19,COc1ccc(-c2cnc3c(-c4cccc5ncccc45)cnn3c2)cc1,1.17 ± 0.13
20,CC(C)Oc1ccc(-c2cnc3c(-c4ccnc5ccccc45)cnn3c2)cc1,1.15 ± 0.088
21,c1cc(-c2cnn3cc(-c4ccc(N5CCNCC5)cc4)cnc23)c2cccnc2c1,0.182 ± 0.0055

row,SMILES,relative cell viability
1,"Cc1c(C(=O)Nc2ccc(N3C[C@@H](C)O[C@@H](C)C3)nc2)cccc1-c1ccc(OC(F)(F)F)cc1 [LDE225 (NVP-LDE225,Erismodegib)]",0.714 ± 0.081
2,CNc1ncnc2c1ncn2[C@@H]1O[C@H](CO)[C@@H](O)[C@H]1O [N6-methyladenosine (m6A)],1.06 ± 0.23
3,COc1nc(N)nc2c1ncn2[C@@H]1O[C@H](CO)[C@@H](O)[C@@H]1O [Nelarabine],1.21 ± 0.043
4,COc1ccc(C[C@H](N)C(=O)N[C@H]2[C@@H](O)[C@H](n3cnc4c(N(C)C)ncnc43)O[C@@H]2CO)cc1 [Puromycin 2HCl],0.249 ± 0.0061
5,Nc1nonc1C(=Nc1ccc(F)c(Cl)c1)NO,1.15 ± 0.14
6,O=C(Nc1cc2cc[nH]c2cn1)c1ccccc1,0.3986 ± 0.0004
7,COc1ccc(-c2nc(N3CCOCC3)c3sc(CN(C)c4ncc(C(=O)NO)cn4)cc3n2)cn1,0.1569 ± 0.00068
8,CS(=O)(=O)N1CCN(Cc2cc3nc(-c4cccc5[nH]ncc45)nc(N4CCOCC4)c3s2)CC1,0.68 ± 0.0074
9,Cc1c(CN2CCN(C(=O)[C@H](C)O)CC2)sc2c(N3CCOCC3)nc(-c3cnc(N)nc3)nc12,0.495 ± 0.091
10,NCCCC[C@@H]1NC(=O)[C@@H](Cc2ccc(O)cc2)NC(=O)[C@H](CC(=O)O)NC(=O)CNC(=O)[C@H](CCCN=C(N)N)NC1=O [Cyclo(RGDyK)],1.19 ± 0.27
11,O=C(O)c1ccc(N2C(=O)C(=Cc3ccc(-c4ccc([N+](=O)[O-])cc4)o3)C=C2c2ccccc2)cc1,1.1 ± 0.22
12,Cc1cc(C)cc(C(=O)NOCCCCCC(=O)NO)c1,0.23 ± 0.02
13,Cc1cc(Cl)ccc1OCCCC(=O)NO [Droxinostat],0.997 ± 0.063
14,"O=C(CCCCCCC(=O)Nc1ccccc1)NO [Vorinostat (SAHA, MK0683)]",0.473 ± 0.055
15,C[C@H](O)[C@H](O)[C@@H](O)[C@@H](O)C=O [L-(+)-Rhamnose Monohydrate],1.15 ± 0.046
16,CC(NC(=O)Cc1cc(F)cc(F)c1)C(=O)NC(C(=O)OC(C)(C)C)c1ccccc1 (configuration not stated),1.23 ± 0.04
17,CN(CCOc1ccc(CC2SC(=O)NC2=O)cc1)c1ccccn1 (configuration not stated) [Rosiglitazone maleate],1.12 ± 0.081
18,CN(CCOc1ccc(CC2SC(=O)NC2=O)cc1)c1ccccn1 (configuration not stated) [Rosiglitazone HCl],1.06 ± 0.062
19,CN(CCOc1ccc(CC2SC(=O)NC2=O)cc1)c1ccccn1 (configuration not stated) [Rosiglitazone],1.04 ± 0.052
20,COC(=O)C1=C(C#N)NC(C)=C(C(=O)OC(C)C)C1c1cccc([N+](=O)[O-])c1 (configuration not stated) [Nilvadipine],1.11 ± 0.1
21,O=C(Nc1cccc2cccnc12)c1ccc(N2C(=O)C3C4C=CC(C4)C3C2=O)cc1 (stereo not drawn) [IWR-1-endo],0.994 ± 0.1
